Screening data from PubChem BioAssay.
Hits are enriched below; roughly 4.1% of the tested compounds scored in any of these assays.
hgDAF12 agonist – H. glycines DAF-12 receptor agonists, primary screen, cell-based, luminescence, HEK293, GAL4 fusion, UAS-luciferase | Nuclear hormone receptor DAF-12 (Heterodera glycines), GAL4 fusion | HEK293 GAL4-hgDAF12 UAS-luciferase reporter, agonist luminescence; normalized to butyrate control | activation, % at 6.8 µM | 370,000 tested, 1.8% active | AID 687014, 2013;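 active = activation above a cutoff set at the mean of all screened compounds plus 3 SD, cut at about 10% in these data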;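 note: 0% = DMSO wells and 100% = sodium butyrate wells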
DAX1 inh-1 – DAX1 (NR0B1) inhibitors, primary screen, cell-based, HEK293, Gal4-DAX1, luciferase luminescence; HEK293 Gal4-DAX1 luciferase reporter; inhibition, % at 6.75 µM; 340,000 tested, 0.99% active; AID 504766, 2011;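 active = inhibition above the mean over all tested compounds plus 3 SD, cut at about 4.2% in these data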;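 note: 0% = DAX1-transfected cells with DMSO and 100% = empty-vector control cells with DMSO; inhibition shows as a rise in luminescence from relieved DAX1 repression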
Target sequence (P51843 207-470 limits assumed): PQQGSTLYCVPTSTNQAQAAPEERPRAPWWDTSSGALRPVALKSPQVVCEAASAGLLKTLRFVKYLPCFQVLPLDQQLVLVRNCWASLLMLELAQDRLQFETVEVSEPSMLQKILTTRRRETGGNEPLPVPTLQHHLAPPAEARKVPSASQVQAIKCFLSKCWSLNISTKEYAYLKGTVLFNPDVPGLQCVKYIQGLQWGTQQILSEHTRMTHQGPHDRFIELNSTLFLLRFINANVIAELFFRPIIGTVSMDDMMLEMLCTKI
hcDAF12 agonist – H. contortus DAF-12 nuclear receptor activators, primary screen, cell-based, luminescence, HEK293, lit1-tk-luc reporter | HEK293 hcDAF-12 lit1-tk-luc reporter; 0% DMSO, 100% Δ7-dafachronic acid | AID 652067, 2013 | 370,000 tested, 1.4% active | activation, % at 6.8 µM;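 active = activation above the mean of all tested compounds plus 3 SD, cut at about 5.5% in these data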;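 note: 100% = response to 3 µM Δ7-dafachronic acid high control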
DAX1 inh-2 – DAX1 (NR0B1) inhibitors on StAR promoter, primary screen, cell-based, luminescence, SF-1 (NR5A1), full-length DAX-1 | HEK293T StAR-luciferase reporter, SF-1/DAX-1 repression relief | inhibition, % at 6.8 µM | 370,000 tested, 1.1% active | AID 652010, 2013;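 active = inhibition above the mean over all tested compounds plus 3 SD, cut at about 3.6% in these data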;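 note: 0% = DAX-1 cells with DMSO and 100% = cells lacking DAX-1 with DMSO; higher inhibition means more luminescence from relief of DAX-1 repression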
ssDAF-12 act – S. stercoralis DAF-12 nuclear receptor activators, primary screen, cell-based, luminescence, HEK293, GRIP1 co-expression, lit1-tk-luc; Nuclear hormone receptor DAF-12 (Strongyloides stercoralis); HEK293 ssDAF-12/GRIP1 lit1-tk-luc reporter; % of 3 µM dafachronic acid response; activation, % at 6.8 µM; 370,000 tested, 1% active; AID 652126, 2013;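 active = activation above the mean over all tested compounds plus 3 SD, cut at about 0.9% in these data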;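 note: 0% = DMSO-only wells and 100% = 3 µM delta7-dafachronic acid wells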
The depositor's hits bear a star.

Results for O=C(NC(=S)NCc1cccnc1)c1cccc2ccccc12 ?
hgDAF12 agonist: 2; DAX1 inh-1: 6.1*; hcDAF12 agonist: 4; DAX1 inh-2: 0; ssDAF-12 act: 0

How did COc1ccc(Br)cc1-c1noc(-c2ccccc2F)n1 do in these assays?
hgDAF12 agonist: -2; DAX1 inh-1: -1; hcDAF12 agonist: 0; DAX1 inh-2: 0; ssDAF-12 act: -1

What do the screens show for `Cc1ccc(N2CCN(C(CCc3ccccc3)C(=O)Nc3c(C)cccc3C)CC2)cc1` (centres undefined)?
hgDAF12 agonist: 2; hcDAF12 agonist: -1; DAX1 inh-2: 1; ssDAF-12 act: 0

What do the screens show for `O=C(Nc1cccc(F)c1)c1ccc2c(c1)OCCO2`?
hgDAF12 agonist: 13*; DAX1 inh-1: 0; hcDAF12 agonist: 6.3*; DAX1 inh-2: 2; ssDAF-12 act: 1

Results for O=C(NCc1ccccc1)[C@H]1CCCN1C(=O)[C@H]1CCCN1C(=O)C1CCCCC1 ?
hgDAF12 agonist: -1; hcDAF12 agonist: -1; DAX1 inh-2: -1; ssDAF-12 act: -1

What do the screens show for `CCn1c2ccccc2c2cc(C=NNC(=O)c3ccoc3C)ccc21`?
hgDAF12 agonist: 11*; hcDAF12 agonist: -1; DAX1 inh-2: -2; ssDAF-12 act: -1

How did COc1ccc(-n2ncc(Cl)c(Cl)c2=O)cc1 do in these assays?
hgDAF12 agonist: 0; hcDAF12 agonist: -2; DAX1 inh-2: -2; ssDAF-12 act: -1

How did CCCNC(=O)C(Cc1ccccc1)NS(=O)(=O)c1cccc2nsnc12 (centres undefined) do in these assays?
hgDAF12 agonist: 2; DAX1 inh-1: 1; hcDAF12 agonist: 0; DAX1 inh-2: 0; ssDAF-12 act: -1

Results for CSc1ncccc1C(=O)OCC(=O)c1cc(C)n(C)c1C ?
hgDAF12 agonist: 4; DAX1 inh-1: 4.3*; hcDAF12 agonist: 6.4*; DAX1 inh-2: 2; ssDAF-12 act: 1

Results for Cc1cc2nc(-c3ccc(F)cc3)c(CC3CCCCC3)n2c(C)c1Br ?
hgDAF12 agonist: 3; hcDAF12 agonist: 5; DAX1 inh-2: 0; ssDAF-12 act: 1.0*

Results for O=C(C1CCCN1C(=O)c1cccs1)N1CCc2ccccc21 (centres undefined) ?
hgDAF12 agonist: 1; DAX1 inh-1: -1; hcDAF12 agonist: 6.0*; DAX1 inh-2: 0; ssDAF-12 act: 0

How did COc1ccc(CNC(=O)CN2C(=O)c3ccccc3C2=O)cc1 do in these assays?
hgDAF12 agonist: 0; DAX1 inh-1: 1; hcDAF12 agonist: -1; DAX1 inh-2: 0; ssDAF-12 act: -1

What do the screens show for `O=C(CN1CCC(NC(=O)Nc2ccc(Cl)cc2)CC1)Nc1ccc2c(c1)OCCO2`?
hgDAF12 agonist: 3; hcDAF12 agonist: -3; DAX1 inh-2: 0; ssDAF-12 act: -1

Results for CC(/C=N/NC(=O)c1cccc(F)c1)=C\c1ccccc1 ?
hgDAF12 agonist: 12*; DAX1 inh-1: 1; hcDAF12 agonist: 4; DAX1 inh-2: 3; ssDAF-12 act: 0

What do the screens show for `COc1ccc(C(CNC(=O)Cc2cc(OC)c(OC)c(OC)c2)N2CCCC2)cc1` (centres undefined)?
hgDAF12 agonist: 0; DAX1 inh-1: -2; hcDAF12 agonist: 1; DAX1 inh-2: 0; ssDAF-12 act: -1

What do the screens show for `N/C(=N\OC(=O)c1ccc2c(c1)OCO2)c1ccc(Cl)cc1`?
hgDAF12 agonist: 6; DAX1 inh-1: 1; hcDAF12 agonist: -1; DAX1 inh-2: 0; ssDAF-12 act: -1

What do the screens show for `Cc1c(CC(=O)NCCCC(=O)O)c(=O)oc2c(C)c3oc4c(c3cc12)CCCC4`?
hgDAF12 agonist: 0; DAX1 inh-1: 4.9*; hcDAF12 agonist: -2; DAX1 inh-2: 0; ssDAF-12 act: -1

Results for CC(C)(C)c1ccc(-c2nc(-c3ccncc3)no2)cc1 ?
hgDAF12 agonist: 6; DAX1 inh-1: 2; hcDAF12 agonist: 2; DAX1 inh-2: 3.7*; ssDAF-12 act: 0

What do the screens show for `O=C(OC12CCCN(C1)/C(=C/c1cccnc1)C2)c1ccc(F)cc1` (centres undefined)?
hgDAF12 agonist: -5; hcDAF12 agonist: -6; DAX1 inh-2: -3; ssDAF-12 act: -2

What do the screens show for `CC1(C)CC(=O)N(Cc2ccccc2)C(=O)C1`?
hgDAF12 agonist: -2; DAX1 inh-1: 4.5*; hcDAF12 agonist: 1; DAX1 inh-2: -1; ssDAF-12 act: -1

Results for Clc1nn2cnnc2c2ccccc12 ?
hgDAF12 agonist: -3; DAX1 inh-1: 6.2*; hcDAF12 agonist: -2; DAX1 inh-2: 0; ssDAF-12 act: -1

How did CN(c1ccccc1)S(=O)(=O)c1ccc(NC(=O)CC(=O)c2ccccc2)cc1 do in these assays?
hgDAF12 agonist: 1; DAX1 inh-1: 0; hcDAF12 agonist: -2; DAX1 inh-2: -1; ssDAF-12 act: -1

What do the screens show for `Clc1cccc(-c2cccc3nccn23)c1`?
hgDAF12 agonist: 1; hcDAF12 agonist: -3; DAX1 inh-2: -1; ssDAF-12 act: -2

How did O=C(CSc1nc2ccccc2c(=O)[nH]1)NC1CCCCC1 do in these assays?
hgDAF12 agonist: 3; hcDAF12 agonist: 0; ssDAF-12 act: 0

How did COc1ccc(-c2cnnc(N/N=C/c3ccc(O)c(OC)c3)n2)cc1 do in these assays?
hgDAF12 agonist: 3; DAX1 inh-1: -3; hcDAF12 agonist: 0; DAX1 inh-2: -3; ssDAF-12 act: -1

How did C[C@H](CO)N1C[C@H](C)[C@@H](CN(C)C(=O)Nc2ccc3c(c2)OCO3)Oc2c(NC(=O)Nc3ccc4c(c3)OCO4)cccc2C1=O do in these assays?
hgDAF12 agonist: -5; DAX1 inh-1: -2; hcDAF12 agonist: -1; DAX1 inh-2: -1; ssDAF-12 act: -2

Results for COc1cccc(N2CCN(C(=O)c3ccc(CS(=O)c4ccccc4C)o3)CC2)c1 (centres undefined) ?
hgDAF12 agonist: -3; DAX1 inh-1: -3; hcDAF12 agonist: -3; DAX1 inh-2: 1; ssDAF-12 act: -1

What do the screens show for `Cc1noc(C)c1C(=O)Nc1ccc(N(C)C)cc1`?
hgDAF12 agonist: -1; DAX1 inh-1: 1; hcDAF12 agonist: -2; DAX1 inh-2: 0; ssDAF-12 act: -1

How did NC(=O)c1ccc(NC(=O)CSc2nnc(-c3ccccc3)n2-c2ccccc2)cc1 do in these assays?
hgDAF12 agonist: 3; hcDAF12 agonist: -1; DAX1 inh-2: -1; ssDAF-12 act: -1
